Sa RN4220 lethal: growth inhibition of S. aureus RN4220, primary screen, OD600 | 16 h | inhibition, % (no concentration beside the values) | hit rate 0.33% among 330,000 | AID 1259311, 2017; in the data active = inhibition above about 85%;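 also: plate controls were untreated cells for no effect and reference antibiotic for full effect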
ugtP null kill: growth inhibition of ugtP-null S. aureus, primary screen, RN4220 ugtP deletion, OD600; 16 h; growth inhibition, % (concentration not given with the values); hit rate 0.54% among 330,000; AID 1259309, 2017; in the data active = growth inhibition above about 68%;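 also: plate controls were untreated wells for no effect and antibiotic for full effect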
CCHFV vOTU inh: CCHFV vOTU protease inhibitors, primary screen, biochemical, Pep-AMC substrate, fluorescence; Crimean-Congo hemorrhagic fever virus L polyprotein viral ovarian tumor (vOTU) protease …; hit rate 0.55% among 370,000; inhibition, % at 11.5 µM; in the data active = inhibition above about 30%; also: 0% = vehicle wells with enzyme and 100% = no enzyme wells
BJeLR viability: MLPCN primary cell-based screen for lethality selective to Ras in HRASV12 cells; AID 1554, 2009; BJeLR (HRASV12) viability, CellTiter-Glo ATP luminescence, 48 h; inhibition, % (no concentration beside the values); hit rate 0.17% among 300,000; in the data active = inhibition above about 50%
RecA intein inh: Mtb RecA intein splicing inhibitors, primary screen, biochemical, fluorescence, HTS; cell-free RecA intein splicing; inhibition, % (test concentration not listed); hit rate 0.75% among 290,000; Protein RecA (Mycobacterium tuberculosis (strain ATCC 25618 / H37Rv)), P9WHJ3; in the data active = inhibition above about 30%;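 also: 0% = vehicle wells and 100% = reference inhibitor control wells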
Target sequence (P9WHJ3 whole entry, looked up): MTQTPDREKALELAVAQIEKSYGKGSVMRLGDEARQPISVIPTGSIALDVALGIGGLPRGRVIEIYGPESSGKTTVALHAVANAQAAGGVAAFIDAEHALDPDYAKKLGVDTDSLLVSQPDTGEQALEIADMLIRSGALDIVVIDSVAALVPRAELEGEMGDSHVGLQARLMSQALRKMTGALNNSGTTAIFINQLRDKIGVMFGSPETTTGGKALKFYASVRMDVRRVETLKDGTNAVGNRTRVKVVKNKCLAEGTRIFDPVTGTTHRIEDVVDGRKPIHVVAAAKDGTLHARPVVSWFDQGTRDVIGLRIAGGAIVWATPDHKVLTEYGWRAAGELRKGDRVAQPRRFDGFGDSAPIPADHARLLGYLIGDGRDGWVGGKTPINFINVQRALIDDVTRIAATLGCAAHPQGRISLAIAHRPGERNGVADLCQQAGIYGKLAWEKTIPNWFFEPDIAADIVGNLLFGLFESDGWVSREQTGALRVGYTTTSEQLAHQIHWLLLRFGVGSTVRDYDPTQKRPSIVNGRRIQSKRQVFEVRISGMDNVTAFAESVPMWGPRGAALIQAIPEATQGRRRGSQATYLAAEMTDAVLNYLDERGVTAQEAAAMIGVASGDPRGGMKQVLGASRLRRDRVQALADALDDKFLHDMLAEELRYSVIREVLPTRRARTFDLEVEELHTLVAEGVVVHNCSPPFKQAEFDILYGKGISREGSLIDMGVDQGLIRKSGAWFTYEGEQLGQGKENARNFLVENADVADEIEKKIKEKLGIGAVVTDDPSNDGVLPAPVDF
Mtb hypoxia rep: PubChem AID 1159583 | M. tuberculosis hypoxia-regulated fluorescent reporter, fluorescence | fluorescence inhibition, % (concentration not given with the values) | hit rate 0.1% among 300,000; in the data active = fluorescence inhibition mostly above about 23%, no sharp cut-off; inactive = mostly below about 17%
* hit, by the source's call. Compounds with a hit are over-represented: about 1.6% of the library has one in this group of screens.

O=C(COC(=O)c1cccnc1Cl)NC1CCCCCC1 was read as Sa RN4220 lethal 0, ugtP null kill -1, CCHFV vOTU inh 6 and Mtb hypoxia rep 2.
For O=C1Nc2ccc(Br)cc2C12NNc1ccccc1O2 (configuration not stated) the results were Sa RN4220 lethal 85, ugtP null kill 97*, CCHFV vOTU inh 9, BJeLR viability -17, RecA intein inh 6 and Mtb hypoxia rep 2.
Screening COC(=O)C1=C(C(=O)OC)C2Nc3ccccc3[C@@]23CC(C(=O)OC)N(C(=O)c2ccco2)C3=N1 (some centres not stated) returned Sa RN4220 lethal 4, ugtP null kill 5 and Mtb hypoxia rep 7.
O=C(O)c1ccc(NN=C/C=C/c2ccc([N+](=O)[O-])o2)cc1 was read as Sa RN4220 lethal 5, ugtP null kill 7 and Mtb hypoxia rep 68*.
`CC1CCN(c2nc(-c3ccccc3)cc(C(F)(F)F)n2)CC1` gave Sa RN4220 lethal 0, ugtP null kill 88*, CCHFV vOTU inh 2, BJeLR viability 5, RecA intein inh 7 and Mtb hypoxia rep 13.
`CS(=O)(=O)C1=NN2C(=N)/C(=C\c3ccc(OC(=O)c4ccco4)cc3)C(=O)N=C2S1` gave Sa RN4220 lethal 10, ugtP null kill 5, CCHFV vOTU inh 0, BJeLR viability -8, RecA intein inh 37* and Mtb hypoxia rep 11.
Screening COC(=O)C1=C(C)N(Cc2ccccc2)C(=NCCCCO)NC1c1cccc(C(F)(F)F)c1 (configuration not stated) returned Sa RN4220 lethal -1, ugtP null kill -23 and Mtb hypoxia rep -10.
For O=C(NN=Cc1ccc(-c2ccc(S(=O)(=O)Nc3ncccn3)cc2)o1)c1cc2ccccc2cc1O the results were Sa RN4220 lethal 1, ugtP null kill 5 and Mtb hypoxia rep 20.
`CNC(=C[N+](=O)[O-])NCCSCc1csc(CN(C)C)n1` gave Sa RN4220 lethal 5, ugtP null kill -6 and Mtb hypoxia rep 4.
`COc1cc(C2C(C#N)=C(N)Oc3n[nH]c(C)c32)ccc1OC(=O)c1ccccc1` (configuration not stated) gave Sa RN4220 lethal 3, ugtP null kill 5, CCHFV vOTU inh 3, BJeLR viability -3, RecA intein inh 38* and Mtb hypoxia rep 1.
Screening NC1C2CN(c3nc4c(cc3F)c(=O)c(C(=O)O)cn4-c3ccc(F)cc3F)CC12 (configuration not stated) returned Sa RN4220 lethal 100*, ugtP null kill 98*, BJeLR viability 7 and RecA intein inh 1.
Screening CC1CC=CC2C1C(=O)N(Cc1ccccc1)C2c1ccc2ccccc2c1Br (configuration not stated) returned Sa RN4220 lethal 88*, ugtP null kill 97* and Mtb hypoxia rep -7.
For O=C(OCC#CCSc1nnc(-c2cccc3ccccc23)o1)c1cc2ccccc2o1 the results were Sa RN4220 lethal 14, ugtP null kill -6, CCHFV vOTU inh -7 and Mtb hypoxia rep 48*.
For Cn1cncc1C#Cc1c(-c2ccc(S(C)(=O)=O)cc2)sc2ccccc12 the results were Sa RN4220 lethal -8, ugtP null kill -22, CCHFV vOTU inh -19 and Mtb hypoxia rep -3.
Cc1ccc(C(=O)CSc2nnc(-c3ccc4[nH]c(C)c(C)c4c3)o2)cc1C was read as Sa RN4220 lethal 18, ugtP null kill 98*, CCHFV vOTU inh -14, BJeLR viability -6, RecA intein inh -2 and Mtb hypoxia rep 19.
`Cc1ccc(Oc2nnc(-c3ccccc3)c3ccccc23)cc1` gave Sa RN4220 lethal -1, ugtP null kill 90*, CCHFV vOTU inh -8, BJeLR viability 6, RecA intein inh 3 and Mtb hypoxia rep 3.
`CCOC(=O)c1cnc(-c2ccccc2)nc1Oc1ccccc1` gave Sa RN4220 lethal -6, ugtP null kill 86*, CCHFV vOTU inh 5, BJeLR viability 4 and RecA intein inh 9.
Cc1cccc(COCC(CC(C)C)N2CCN(C(=O)c3ccc(C(C)(C)C)cc3)CCC2=O)c1 (configuration not stated) was read as Sa RN4220 lethal -1, ugtP null kill -9, CCHFV vOTU inh 26, BJeLR viability 6, RecA intein inh 6 and Mtb hypoxia rep 4.
CCC(=Nc1ccccc1O)C1=C(O)CC(c2ccccc2)CC1=O (configuration not stated) was read as Sa RN4220 lethal 9, ugtP null kill -2, CCHFV vOTU inh 7, BJeLR viability 2, RecA intein inh 3 and Mtb hypoxia rep 70*.
O=C(NNC(=O)c1cccc2ccccc12)c1ccc(Cl)cc1Cl was read as Sa RN4220 lethal 4, ugtP null kill 1, CCHFV vOTU inh 5 and Mtb hypoxia rep 8.
Cc1cc(C(=O)COC(=O)c2cc(Cl)ccc2N)c(C)n1Cc1ccco1 was read as Sa RN4220 lethal 82, ugtP null kill 99*, CCHFV vOTU inh 0, BJeLR viability -12, RecA intein inh -2 and Mtb hypoxia rep 4.
Oc1cc(-c2ccncc2)cc2cccnc12 was read as Sa RN4220 lethal 101*, ugtP null kill 95*, CCHFV vOTU inh 18 and Mtb hypoxia rep 7.
Screening O=C(Nc1cccc(OC(=O)c2ccc(Br)o2)c1)c1ccccc1 returned Sa RN4220 lethal 6, ugtP null kill 6, CCHFV vOTU inh 10, BJeLR viability -11, RecA intein inh 43* and Mtb hypoxia rep 4.
For O=C(O)c1cc(N/N=C/c2ccc(N3CCOCC3)s2)ccc1Cl the results were CCHFV vOTU inh 31*, BJeLR viability -1 and RecA intein inh -8.
`Cc1cc(=O)n2[nH]c(=O)c(N=Nc3ccccc3)c2[nH]1` gave Sa RN4220 lethal -16, ugtP null kill 0, CCHFV vOTU inh 16, BJeLR viability 12, RecA intein inh 7 and Mtb hypoxia rep 6.
`Cc1cc(N2C(=O)C(O)=C(C(=O)c3ccco3)C2c2ccc(Cl)cc2)no1` (configuration not stated) gave Sa RN4220 lethal 87*, ugtP null kill 73, CCHFV vOTU inh 15, BJeLR viability 2, RecA intein inh 0 and Mtb hypoxia rep -9.
Screening COc1ccc(C2CC(=O)C=C(c3cc(Cl)ccc3C)C2)cc1 (configuration not stated) returned Sa RN4220 lethal -2, ugtP null kill 15 and Mtb hypoxia rep 7.
`Nc1ncnc2nn(C3OC(CO)C(O)C3O)nc12` (configuration not stated) gave CCHFV vOTU inh 11.
CCOC(=O)c1c(C(F)(F)F)cc(-c2ccc(F)cc2)nc1C was read as Sa RN4220 lethal 1, ugtP null kill 94*, CCHFV vOTU inh 15, BJeLR viability 16, RecA intein inh -2 and Mtb hypoxia rep 3.
Screening CCN1CCN(CCNC(=O)c2ccc(/C=C3/Sc4ccccc4N(Cc4ccccc4C)C3=O)cc2)CC1 returned Sa RN4220 lethal -2, ugtP null kill 18, CCHFV vOTU inh 8, BJeLR viability 76*, RecA intein inh 7 and Mtb hypoxia rep 5.
`COC(=O)C1=C(c2ccc(F)cc2OCc2ccccc2)CC2CCC1N2C(=O)NCCCOC(C)C` (configuration not stated) gave Sa RN4220 lethal 6, ugtP null kill 16 and Mtb hypoxia rep 9.
